{"source": "the supplement of paper PMC8728848", "binders": {"B1": {"name": "AFCNVH (Aspergillus fumigatus) (protein)", "chain": "MSLRGFHTTCDTIVLKDKHILSSRCKRPDGTYSFSEIDLNDCLGNNNGKFVWGGESFVDSASQVNLALEGGEGRPMLHAQLNDWHGSVQSASVNLGECIQNEAGGLEYMHC"}}, "experiment_in_all_cases": "glycan array binding signal (z-score within array); higher = stronger binding", "details_in_all_cases": "glycan notation: IUPAC condensed, linker removed", "key": {"[1]": {"target": "Fuc(a1-2)Gal(b1-4)Fuc(a1-3)]GlcNAc(b1-2)Man(a1-3)[Fuc(a1-2)Gal(b1-4)[Fuc(a1-3)]GlcNAc(b1-2)Man(a1-6)]Man(b1-4)GlcNAc(b1-4)GlcNAc", "in_short": "(§1)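 Negative Z-scores can be read as non-binding. The Z-score is calculated within each array and then averaged across arrays of one protein sequence at different concentrations or buffers and across linkers. Arrays, 3228 in all, were curated from the Consortium for Functional Glycomics database and kept only where the protein sequence was available.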"}, "[2]": {"target": "Fuc(a1-2)Gal(b1-4)GlcNAc(b1-2)Man(a1-3)[Fuc(a1-2)Gal(b1-4)GlcNAc(b1-2)Man(a1-6)]Man(b1-4)GlcNAc(b1-4)[Fuc(a1-6)]GlcNAc", "in_short": "as §1"}, "[3]": {"target": "Fuc(a1-2)Gal(b1-4)GlcNAc(b1-2)[Fuc(a1-2)Gal(b1-4)GlcNAc(b1-4)]Man(a1-3)[Fuc(a1-2)Gal(b1-4)GlcNAc(b1-2)Man(a1-6)]Man(b1-4)GlcNAc(b1-4)GlcNAc", "in_short": "as §1"}, "[4]": {"target": "Fuc(a1-2)[Gal(a1-3)]Gal(b1-3)GlcNAc(b1-2)Man(a1-3)[Fuc(a1-2)[Gal(a1-3)]Gal(b1-3)GlcNAc(b1-2)Man(a1-6)]Man(b1-4)GlcNAc(b1-4)[Fuc(a1-6)]GlcNAc", "in_short": "as §1"}, "[5]": {"target": "Fuc(a1-2)[Gal(a1-4)]Gal(b1-4)GlcNAc", "in_short": "as §1"}, "[6]": {"target": "Fuc(a1-3)[Gal(b1-4)]Glc6S", "in_short": "as §1"}, "[7]": {"target": "Fuc(a1-3)[Gal(b1-4)]GlcNAc6S", "in_short": "as §1"}, "[8]": {"target": "Fuc(a1-3)[GalNAc(b1-4)]GlcNAc6S", "in_short": "as §1"}, "Gal(a1-3)Gal(b1-3)GlcNAc": {"target": "Gal(a1-3)Gal(b1-3)GlcNAc", "in_short": "as §1"}, "Gal(a1-3)GalNAc": {"target": "Gal(a1-3)GalNAc", "in_short": "as §1"}, "[9]": {"target": "Gal(b1-3)GalNAc(b1-3)Gal(a1-4)Gal(b1-4)Glc", "in_short": "as §1"}, "[10]": {"target": "Gal(b1-3)GlcNAc(b1-6)Gal(b1-4)GlcNAc", "in_short": "as §1"}, "[11]": {"target": "Gal(b1-3)[Neu5Ac(a2-6)]GalNAc", "in_short": "as §1"}, "[12]": {"target": "Gal(b1-4)GlcNAc(b1-2)[Gal(b1-4)GlcNAc(b1-6)]Man(a1-6)[Gal(b1-4)GlcNAc(b1-2)Man(a1-3)]Man(b1-4)GlcNAc(b1-4)[Fuc(a1-6)]GlcNAc", "in_short": "as §1"}, "[13]": {"target": "Gal(b1-4)GlcNAc(b1-3)Gal(b1-4)GlcNAc(b1-3)[Gal(b1-4)GlcNAc(b1-3)Gal(b1-4)GlcNAc(b1-6)]GalNAc", "in_short": "as §1"}, "[14]": {"target": "Gal(b1-4)GlcNAc(b1-3)[GlcNAc(b1-6)]Gal(b1-4)GlcNAc", "in_short": "as §1"}, "[15]": {"target": "GalNAc(a1-3)GalNAc(b1-3)Gal(a1-4)Gal(b1-4)Glc", "in_short": "as §1"}, "[16]": {"target": "GalNAc(b1-3)Gal(a1-6)Gal(b1-4)Glc", "in_short": "as §1"}, "[17]": {"target": "GalNAc(b1-4)GlcNAc(b1-2)Man", "in_short": "as §1"}, "[18]": {"target": "GalNAc(b1-4)GlcNAc(b1-2)Man(a1-3)[GalNAc(b1-4)GlcNAc(b1-2)Man(a1-6)]Man(b1-4)GlcNAc(b1-4)GlcNAc", "in_short": "as §1"}, "GalNAc3S(b1-4)GlcNAc": {"target": "GalNAc3S(b1-4)GlcNAc", "in_short": "as §1"}, "[19]": {"target": "GlcNAc(a1-3)Gal(b1-4)GlcNAc", "in_short": "as §1"}, "[20]": {"target": "GlcNAc(a1-4)Gal(b1-4)GlcNAc(b1-3)Gal(b1-4)Glc", "in_short": "as §1"}, "[21]": {"target": "GlcNAc(b1-2)Man(a1-3)[GlcNAc(b1-2)Man(a1-6)]Man(b1-4)GlcNAc(b1-4)GlcNAc", "in_short": "as §1"}, "[22]": {"target": "GlcNAc(b1-2)Man(a1-3)[GlcNAc(b1-4)][GlcNAc(b1-2)Man(a1-6)]Man(b1-4)GlcNAc(b1-4)GlcNAc", "in_short": "as §1"}}, "note": "The entries come from a sample that favours the strongest signals as a whole.", "data": [{"binder": "B1", "values": [{"measurement": "glycan array binding signal (z-score)", "setting": "[1]", "result": -0.233}, {"measurement": "glycan array binding signal (z-score)", "setting": "[2]", "result": -0.175}, {"measurement": "glycan array binding signal (z-score)", "setting": "[3]", "result": -0.277}, {"measurement": "glycan array binding signal (z-score)", "setting": "[4]", "result": -0.326}, {"measurement": "glycan array binding signal (z-score)", "setting": "[5]", "result": 0.231}, {"measurement": "glycan array binding signal (z-score)", "setting": "[6]", "result": -0.331}, {"measurement": "glycan array binding signal (z-score)", "setting": "[7]", "result": -0.372}, {"measurement": "glycan array binding signal (z-score)", "setting": "[8]", "result": 0.612}, {"measurement": "glycan array binding signal (z-score)", "setting": "Gal(a1-3)Gal(b1-3)GlcNAc", "result": -0.453}, {"measurement": "glycan array binding signal (z-score)", "setting": "Gal(a1-3)GalNAc", "result": -0.37}, {"measurement": "glycan array binding signal (z-score)", "setting": "[9]", "result": -0.212}, {"measurement": "glycan array binding signal (z-score)", "setting": "[10]", "result": -0.391}, {"measurement": "glycan array binding signal (z-score)", "setting": "[11]", "result": -0.504}, {"measurement": "glycan array binding signal (z-score)", "setting": "[12]", "result": -0.378}, {"measurement": "glycan array binding signal (z-score)", "setting": "[13]", "result": -0.168}, {"measurement": "glycan array binding signal (z-score)", "setting": "[14]", "result": 4.53}, {"measurement": "glycan array binding signal (z-score)", "setting": "[15]", "result": -0.347}, {"measurement": "glycan array binding signal (z-score)", "setting": "[16]", "result": -0.462}, {"measurement": "glycan array binding signal (z-score)", "setting": "[17]", "result": 4.18}, {"measurement": "glycan array binding signal (z-score)", "setting": "[18]", "result": 4.08}, {"measurement": "glycan array binding signal (z-score)", "setting": "GalNAc3S(b1-4)GlcNAc", "result": 1.43}, {"measurement": "glycan array binding signal (z-score)", "setting": "[19]", "result": 4.61}, {"measurement": "glycan array binding signal (z-score)", "setting": "[20]", "result": 3.99}, {"measurement": "glycan array binding signal (z-score)", "setting": "[21]", "result": -0.164}, {"measurement": "glycan array binding signal (z-score)", "setting": "[22]", "result": 4.58}]}]}
